Assay outcomes (PubChem BioAssay)
ER stress death = ER stress cell death inhibition. CSM14.1 thapsigargin ER stress survival, ATP luminescence. relative survival (cellular ATP), % at 15 µg/mL (by protocol). 0.33% of 48,000 active. AID 1010;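 active means survival measured by cellular ATP above 50% at 15 µg/ml in the first screen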;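 further: cell death triggered by about 15 µM thapsigargin; ATP read 24 h after thapsigargin was added; plate controls were thapsigargin with DMSO for no effect and DMSO without thapsigargin for full effect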
An asterisk follows results filed as active. The sample as a whole holds a higher share of hits than the screen did.

SMILES | ER stress death
O=C1CC(c2ccccc2)CC2=C1C(c1ccc(F)cc1)Nc1ccccc1N2 (configuration not stated) | 8.5
COc1ccc(N(Cc2ccc(C(=O)NC3CCCCC3)cc2)S(=O)(=O)c2ccccc2)cc1 | 9.3
CC(C)OC(=O)c1c(-c2ccc(Br)cc2)csc1NC(=O)/C=C/C(=O)O | -1.7
COc1ccc(C2Nc3ccccc3C(=O)N2c2ccccc2)cc1COc1ccc(NC(C)=O)cc1 (configuration not stated) | 87.0*
Cc1cc(Cl)ccc1OCCCC(=O)N1CCN(c2cccc(C)c2C)CC1 | 2.3
O=c1[nH]nc(SCc2c(F)cccc2Cl)c(=O)[nH]1 | 0.6
O=C(c1cccc([N+](=O)[O-])c1)N1CCN(c2cccc(C(F)(F)F)c2)CC1 | 6.4
Cc1cc(OCCCCCn2ccnc2)cc(C)c1Cl | 37.0
C=CCNCCCCOc1cc(C)c(Cl)c(C)c1 | -21.8
COc1ccc2ccccc2c1-c1nnc2ccc3ccccc3n12 | 6.7
COc1ccc(C2/C(=C(\O)c3ccccc3)C(=O)C(=O)N2Cc2cccnc2)cc1 (configuration not stated) | 10.8
CC(C)(C)c1ccc(C(=O)N2N=C(c3cccnc3)CC2(O)C(F)(F)F)cc1 (configuration not stated) | 55.2*
COc1ccc(C2Nc3ccccc3C(=O)N2c2ccccc2)cc1CN1C(=O)c2ccccc2C1=O (configuration not stated) | 4.9
Cc1cccc(C)c1NC(=O)CSc1nc2ccccc2s1 | -15.1
O=C1c2ccccc2/C(=N/N=C/C=C/c2ccco2)C1C(=O)C(c1ccccc1)c1ccccc1 (configuration not stated) | -8.5
Cc1cc(=O)oc2c(C)c(O)c([N+](=O)[O-])cc12 | 2.6
CCOc1ccc(Nc2nc(-c3cccs3)cs2)cc1 | 0.0
O=[N+]([O-])c1cccc(/C=N\N2CCN(C(c3ccccc3)c3ccccc3)CC2)c1 | 52.4*
Cc1ccc(C2Nc3ccccc3NC3=C2C(=O)CC(c2ccc(Cl)cc2)C3)cc1[N+](=O)[O-] (configuration not stated) | 6.7
C(=C\c1ccccc1)/CSc1nnc(-c2ccc3c(c2)OCO3)n1-c1ccccc1 | -4.6
O=C(N/N=C/c1cccc([N+](=O)[O-])c1)C(Oc1ccccc1)Oc1ccccc1 | 4.7
CC(C)C1=NN2C(=N)/C(=C/c3ccc(OCc4ccc(F)cc4)cc3)C(=O)N=C2S1 | 3.5
Cc1nnc(SCC(=O)N2c3ccccc3C(C)(c3ccc(Br)cc3)CC2(C)C)s1 (configuration not stated) | -1.6
O=C1CC(c2ccc3c(c2)OCO3)CC2=C1C(c1ccc(C(F)(F)F)cc1)Nc1ccccc1N2 (configuration not stated) | 122.3*
Cc1cc(NC(=O)c2ccc(-c3ccc(Cl)cc3)o2)ccc1NC(=O)c1ccco1 | 61.7*
SMILES | ER stress death
COc1ccc(N2C(=O)c3ccccc3NC2c2ccc(OC)c(CN3C(=O)c4ccccc4C3=O)c2)cc1 (configuration not stated) | 10.0
O=C1CC(c2ccc3c(c2)OCO3)CC2=C1C(c1cc3c(cc1Br)OCO3)Nc1ccccc1N2 (configuration not stated) | 5.8
CCOC(=O)/C(C(C)=O)=C(\C=C\N(C)C)N(C)C | -7.3
O=C(/C=C/c1ccc([N+](=O)[O-])o1)c1ccc(Br)cc1 | 4.4
COc1ccc2ccccc2c1-c1nnc2ccc(C(F)(F)F)cn12 | 60.4*
O=C1C=C(Nc2ccccc2C(=O)O)CC(c2ccccc2)C1 (configuration not stated) | 12.4
CCCCOc1ccc(C2Nc3ccccc3NC3=C2C(=O)CC(C)(C)C3)cc1 (configuration not stated) | -3.0
Cc1ccc(N(Cc2ccc(C(=O)N/N=C/c3ccc(OC4CSC4)cc3)cc2)S(C)(=O)=O)cc1C | 43.4
O=C1C=C(c2ccccc2)CC(c2ccccc2)C1n1nnc2ccccc21 (configuration not stated) | 94.6*
COc1ccc(C(=O)Nc2nc(C34CC5CC(CC(C5)C3)C4)cs2)cc1 | 8.5
O=C(O)C1C2C=CC(C2)C1C(=O)Nc1ccc(Br)cc1F (configuration not stated) | 0.9
COc1ccc(CN2CCN(C(=O)c3ccccc3OC)CC2)cc1OCc1ccccc1 | 16.8
CCOC(=O)/C(=C/C=C/N(C1CCCCC1)C1CCCCC1)C(C)=O | 50.5*
C=CCn1c(SCC(=O)N2c3ccccc3C(C)(c3ccccc3)CC2(C)C)nnc1-c1ccncc1 (configuration not stated) | 76.2*
N#CC1C(=S)N=C2CCCCC2=C1c1cccs1 (configuration not stated) | 3.2
CCOC(=O)c1c(NC(=O)/C=C/c2ccc(OC)c(Br)c2)sc(C(C)=O)c1C | 11.1
Cc1ccc(-c2ccc(/C=N/N3C(=O)C4C(C3=O)C3C=CC4C34CC4)o2)c([N+](=O)[O-])c1 (configuration not stated) | 9.4
CCOc1ccc(C(=O)Nc2c(C)cc(Br)cc2C)cc1 | 0.4
CC1(c2ccccc2)CC(C)(C)N(C(N)=O)c2ccccc21 (configuration not stated) | 2.4
